Measurements: article PMC11006913

Legend:
Experiment in all cases: PBM; 200 nM protein, PBS
Details in all cases: dsDNA, one strand shown
HESX1 [1] = biological target: HESX1 (Homo sapiens, UniProt Q9UBX0 95-180, R165K)
HOXB4 [2] = biological target: HOXB4 (Homo sapiens, UniProt P17483 148-234)
SHOX [3] = biological target: SHOX (Homo sapiens, UniProt O15266 103-189)
HESX1 [4] = biological target: HESX1 (Homo sapiens, UniProt Q9UBX0 95-180)
HOXB4 [5] = biological target: HOXB4 (Homo sapiens, UniProt P17483 148-234, V174I)
ALX1 [6] = biological target: ALX1 (Homo sapiens, UniProt Q15699 118-204, L144V)
ALX3 [7] = biological target: ALX3 (Homo sapiens, UniProt O95076 139-225, N203Q)
SHOX [8] = biological target: SHOX (Homo sapiens, UniProt O15266 103-189, R173C)
ALX1 [9] = biological target: ALX1 (Homo sapiens, UniProt Q15699 118-204, L144R)
ALX3 [10] = biological target: ALX3 (Homo sapiens, UniProt O95076 139-225)
PROP1 [11] = biological target: PROP1 (Homo sapiens, UniProt O75360 56-141)
HESX1 [12] = biological target: HESX1 (Homo sapiens, UniProt Q9UBX0 95-180, R109Q)
PROP1 [13] = biological target: PROP1 (Homo sapiens, UniProt O75360 56-141, R99H)
ALX3 [14] = biological target: ALX3 (Homo sapiens, UniProt O95076 139-225, L168Q)
HESX1 [15] = biological target: HESX1 (Homo sapiens, UniProt Q9UBX0 95-180, P111T)
ALX3 [16] = biological target: ALX3 (Homo sapiens, UniProt O95076 139-225, L168V)
PROP1 [17] = biological target: PROP1 (Homo sapiens, UniProt O75360 56-141, F88S)
HESX1 [18] = biological target: HESX1 (Homo sapiens, UniProt Q9UBX0 95-180, F115L)
ALX1 [19] = biological target: ALX1 (Homo sapiens, UniProt Q15699 118-204)
ALX3 [20] = biological target: ALX3 (Homo sapiens, UniProt O95076 139-225, N203S)
Chain of ALX3 (Homo sapiens, UniProt O95076 139-225, N203S) (O95076 139-225 N203S): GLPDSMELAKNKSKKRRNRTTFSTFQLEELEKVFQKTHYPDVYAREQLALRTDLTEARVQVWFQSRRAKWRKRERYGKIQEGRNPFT

Chain of ALX3 (Homo sapiens, UniProt O95076 139-225, N203Q) (O95076 139-225 N203Q): as the sequence (O95076 139-225 N203S) above, with S65Q counted along it
Chain of HESX1 (Homo sapiens, UniProt Q9UBX0 95-180, F115L) (Q9UBX0 95-180 F115L): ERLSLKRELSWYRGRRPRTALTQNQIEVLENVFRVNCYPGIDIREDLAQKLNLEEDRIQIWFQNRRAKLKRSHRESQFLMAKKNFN
Chain of PROP1 (Homo sapiens, UniProt O75360 56-141, F88S) (O75360 56-141 F88S): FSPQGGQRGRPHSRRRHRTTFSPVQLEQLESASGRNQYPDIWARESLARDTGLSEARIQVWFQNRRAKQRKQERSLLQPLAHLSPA
Chain of ALX3 (Homo sapiens, UniProt O95076 139-225, L168V) (O95076 139-225 L168V): as the sequence (O95076 139-225 N203S) above, with L30V, S65N counted along it
Chain of ALX1 (Homo sapiens, UniProt Q15699 118-204, L144V) (Q15699 118-204 L144V): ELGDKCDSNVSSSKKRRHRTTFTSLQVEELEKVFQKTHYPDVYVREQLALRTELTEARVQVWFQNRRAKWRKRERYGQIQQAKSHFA
Chain of HESX1 (Homo sapiens, UniProt Q9UBX0 95-180, R165K) (Q9UBX0 95-180 R165K): as the sequence (Q9UBX0 95-180 F115L) above, with L21F, R71K counted along it
Chain of ALX3 (Homo sapiens, UniProt O95076 139-225, L168Q) (O95076 139-225 L168Q): as the sequence (O95076 139-225 N203S) above, with L30Q, S65N counted along it
Chain of PROP1 (Homo sapiens, UniProt O75360 56-141, R99H) (O75360 56-141 R99H): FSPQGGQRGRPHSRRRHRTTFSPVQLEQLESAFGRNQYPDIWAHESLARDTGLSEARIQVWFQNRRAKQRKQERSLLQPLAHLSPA
Chain of SHOX (Homo sapiens, UniProt O15266 103-189) (O15266 103-189): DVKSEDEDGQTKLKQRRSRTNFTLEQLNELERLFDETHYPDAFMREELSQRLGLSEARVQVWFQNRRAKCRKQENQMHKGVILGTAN
Chain of HESX1 (Homo sapiens, UniProt Q9UBX0 95-180) (Q9UBX0 95-180): as the sequence (Q9UBX0 95-180 F115L) above, with L21F counted along it
Chain of ALX3 (Homo sapiens, UniProt O95076 139-225) (O95076 139-225): as the sequence (O95076 139-225 N203S) above, with S65N counted along it
Chain of SHOX (Homo sapiens, UniProt O15266 103-189, R173C) (O15266 103-189 R173C): as the sequence (O15266 103-189) above, with R71C counted along it
Chain of ALX1 (Homo sapiens, UniProt Q15699 118-204, L144R) (Q15699 118-204 L144R): as the sequence (Q15699 118-204 L144V) above, with V27R counted along it
Chain of HESX1 (Homo sapiens, UniProt Q9UBX0 95-180, P111T) (Q9UBX0 95-180 P111T): as the sequence (Q9UBX0 95-180 F115L) above, with P17T, L21F counted along it
Chain of HOXB4 (Homo sapiens, UniProt P17483 148-234) (P17483 148-234): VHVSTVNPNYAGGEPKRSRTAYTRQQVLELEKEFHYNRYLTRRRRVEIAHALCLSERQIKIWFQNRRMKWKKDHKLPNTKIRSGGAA
Chain of HESX1 (Homo sapiens, UniProt Q9UBX0 95-180, R109Q) (Q9UBX0 95-180 R109Q): as the sequence (Q9UBX0 95-180 F115L) above, with R15Q, L21F counted along it
Chain of ALX1 (Homo sapiens, UniProt Q15699 118-204) (Q15699 118-204): as the sequence (Q15699 118-204 L144V) above, with V27L counted along it
Chain of HOXB4 (Homo sapiens, UniProt P17483 148-234, V174I) (P17483 148-234 V174I): as the sequence (P17483 148-234) above, with V27I counted along it
Chain of PROP1 (Homo sapiens, UniProt O75360 56-141) (O75360 56-141): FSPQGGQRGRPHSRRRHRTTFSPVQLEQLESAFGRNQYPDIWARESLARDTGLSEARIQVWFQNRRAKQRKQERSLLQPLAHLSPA

ATAATTAA
binding signal (HESX1 [1]): 13.5 upbm affinity estimate (log intensity, higher = more binding, comparable within an allelic series) | binding signal (HOXB4 [2]): 13.6 upbm affinity estimate (log intensity, higher = more binding, comparable within an allelic series) | binding signal (SHOX [3]): 12.7 upbm affinity estimate (log intensity, higher = more binding, comparable within an allelic series) | binding signal (HESX1 [4]): 13.3 upbm affinity estimate (log intensity, higher = more binding, comparable within an allelic series) | binding signal (HOXB4 [5]): 14.4 upbm affinity estimate (log intensity, higher = more binding, comparable within an allelic series) | binding signal (ALX1 [6]): 12.3 upbm affinity estimate (log intensity, higher = more binding, comparable within an allelic series) | binding signal (ALX3 [7]): 8.66 upbm affinity estimate (log intensity, higher = more binding, comparable within an allelic series) | binding signal (SHOX [8]): 10.3 upbm affinity estimate (log intensity, higher = more binding, comparable within an allelic series) | binding signal (ALX1 [9]): 11.9 upbm affinity estimate (log intensity, higher = more binding, comparable within an allelic series) | binding signal (ALX3 [10]): 12.9 upbm affinity estimate (log intensity, higher = more binding, comparable within an allelic series) | binding signal (PROP1 [11]): 11.9 upbm affinity estimate (log intensity, higher = more binding, comparable within an allelic series) | binding signal (HESX1 [12]): 9.82 upbm affinity estimate (log intensity, higher = more binding, comparable within an allelic series) | binding signal (PROP1 [13]): 11.9 upbm affinity estimate (log intensity, higher = more binding, comparable within an allelic series) | binding signal (ALX3 [14]): 11.2 upbm affinity estimate (log intensity, higher = more binding, comparable within an allelic series) | binding signal (HESX1 [15]): 12 upbm affinity estimate (log intensity, higher = more binding, comparable within an allelic series) | binding signal (ALX3 [16]): 10.9 upbm affinity estimate (log intensity, higher = more binding, comparable within an allelic series) | binding signal (PROP1 [17]): 8.13 upbm affinity estimate (log intensity, higher = more binding, comparable within an allelic series) | binding signal (HESX1 [18]): 8.29 upbm affinity estimate (log intensity, higher = more binding, comparable within an allelic series) | binding signal (ALX1 [19]): 12.8 upbm affinity estimate (log intensity, higher = more binding, comparable within an allelic series) | binding signal (ALX3 [20]): 8.77 upbm affinity estimate (log intensity, higher = more binding, comparable within an allelic series)

CATAATTA
binding signal (HESX1 [1]): 12.9 upbm affinity estimate (log intensity, higher = more binding, comparable within an allelic series) | binding signal (HOXB4 [2]): 13.6 upbm affinity estimate (log intensity, higher = more binding, comparable within an allelic series) | binding signal (SHOX [3]): 12.4 upbm affinity estimate (log intensity, higher = more binding, comparable within an allelic series) | binding signal (HESX1 [4]): 12.9 upbm affinity estimate (log intensity, higher = more binding, comparable within an allelic series) | binding signal (HOXB4 [5]): 14.4 upbm affinity estimate (log intensity, higher = more binding, comparable within an allelic series) | binding signal (ALX1 [6]): 12 upbm affinity estimate (log intensity, higher = more binding, comparable within an allelic series) | binding signal (ALX3 [7]): 8.61 upbm affinity estimate (log intensity, higher = more binding, comparable within an allelic series) | binding signal (SHOX [8]): 10 upbm affinity estimate (log intensity, higher = more binding, comparable within an allelic series) | binding signal (ALX1 [9]): 11.6 upbm affinity estimate (log intensity, higher = more binding, comparable within an allelic series) | binding signal (ALX3 [10]): 12.6 upbm affinity estimate (log intensity, higher = more binding, comparable within an allelic series) | binding signal (PROP1 [11]): 11.8 upbm affinity estimate (log intensity, higher = more binding, comparable within an allelic series) | binding signal (HESX1 [12]): 9.21 upbm affinity estimate (log intensity, higher = more binding, comparable within an allelic series) | binding signal (PROP1 [13]): 11.5 upbm affinity estimate (log intensity, higher = more binding, comparable within an allelic series) | binding signal (ALX3 [14]): 10.8 upbm affinity estimate (log intensity, higher = more binding, comparable within an allelic series) | binding signal (HESX1 [15]): 11.3 upbm affinity estimate (log intensity, higher = more binding, comparable within an allelic series) | binding signal (ALX3 [16]): 10.4 upbm affinity estimate (log intensity, higher = more binding, comparable within an allelic series) | binding signal (PROP1 [17]): 8.12 upbm affinity estimate (log intensity, higher = more binding, comparable within an allelic series) | binding signal (HESX1 [18]): 7.94 upbm affinity estimate (log intensity, higher = more binding, comparable within an allelic series) | binding signal (ALX1 [19]): 12.6 upbm affinity estimate (log intensity, higher = more binding, comparable within an allelic series) | binding signal (ALX3 [20]): 8.73 upbm affinity estimate (log intensity, higher = more binding, comparable within an allelic series)

GTAATTAC
binding signal (HESX1 [1]): 12.5 upbm affinity estimate (log intensity, higher = more binding, comparable within an allelic series) | binding signal (HOXB4 [2]): 13.7 upbm affinity estimate (log intensity, higher = more binding, comparable within an allelic series) | binding signal (SHOX [3]): 12.4 upbm affinity estimate (log intensity, higher = more binding, comparable within an allelic series) | binding signal (HESX1 [4]): 12.6 upbm affinity estimate (log intensity, higher = more binding, comparable within an allelic series) | binding signal (HOXB4 [5]): 14.4 upbm affinity estimate (log intensity, higher = more binding, comparable within an allelic series) | binding signal (ALX1 [6]): 12.1 upbm affinity estimate (log intensity, higher = more binding, comparable within an allelic series) | binding signal (ALX3 [7]): 8.56 upbm affinity estimate (log intensity, higher = more binding, comparable within an allelic series) | binding signal (SHOX [8]): 9.86 upbm affinity estimate (log intensity, higher = more binding, comparable within an allelic series) | binding signal (ALX1 [9]): 11.7 upbm affinity estimate (log intensity, higher = more binding, comparable within an allelic series) | binding signal (ALX3 [10]): 12.7 upbm affinity estimate (log intensity, higher = more binding, comparable within an allelic series) | binding signal (PROP1 [11]): 11.8 upbm affinity estimate (log intensity, higher = more binding, comparable within an allelic series) | binding signal (HESX1 [12]): 9.11 upbm affinity estimate (log intensity, higher = more binding, comparable within an allelic series) | binding signal (PROP1 [13]): 11.6 upbm affinity estimate (log intensity, higher = more binding, comparable within an allelic series) | binding signal (ALX3 [14]): 10.7 upbm affinity estimate (log intensity, higher = more binding, comparable within an allelic series) | binding signal (HESX1 [15]): 11 upbm affinity estimate (log intensity, higher = more binding, comparable within an allelic series) | binding signal (ALX3 [16]): 10.2 upbm affinity estimate (log intensity, higher = more binding, comparable within an allelic series) | binding signal (PROP1 [17]): 8.06 upbm affinity estimate (log intensity, higher = more binding, comparable within an allelic series) | binding signal (HESX1 [18]): 7.87 upbm affinity estimate (log intensity, higher = more binding, comparable within an allelic series) | binding signal (ALX1 [19]): 12.5 upbm affinity estimate (log intensity, higher = more binding, comparable within an allelic series) | binding signal (ALX3 [20]): 8.69 upbm affinity estimate (log intensity, higher = more binding, comparable within an allelic series)

ACTAATTG
binding signal (HESX1 [1]): 13 upbm affinity estimate (log intensity, higher = more binding, comparable within an allelic series) | binding signal (HOXB4 [2]): 13.1 upbm affinity estimate (log intensity, higher = more binding, comparable within an allelic series) | binding signal (SHOX [3]): 12.3 upbm affinity estimate (log intensity, higher = more binding, comparable within an allelic series) | binding signal (HESX1 [4]): 13 upbm affinity estimate (log intensity, higher = more binding, comparable within an allelic series) | binding signal (HOXB4 [5]): 13.8 upbm affinity estimate (log intensity, higher = more binding, comparable within an allelic series) | binding signal (ALX1 [6]): 11.9 upbm affinity estimate (log intensity, higher = more binding, comparable within an allelic series) | binding signal (ALX3 [7]): 8.32 upbm affinity estimate (log intensity, higher = more binding, comparable within an allelic series) | binding signal (SHOX [8]): 9.68 upbm affinity estimate (log intensity, higher = more binding, comparable within an allelic series) | binding signal (ALX1 [9]): 11.5 upbm affinity estimate (log intensity, higher = more binding, comparable within an allelic series) | binding signal (ALX3 [10]): 12.5 upbm affinity estimate (log intensity, higher = more binding, comparable within an allelic series) | binding signal (PROP1 [11]): 11.5 upbm affinity estimate (log intensity, higher = more binding, comparable within an allelic series) | binding signal (HESX1 [12]): 9.82 upbm affinity estimate (log intensity, higher = more binding, comparable within an allelic series) | binding signal (PROP1 [13]): 11.9 upbm affinity estimate (log intensity, higher = more binding, comparable within an allelic series) | binding signal (ALX3 [14]): 10.8 upbm affinity estimate (log intensity, higher = more binding, comparable within an allelic series) | binding signal (HESX1 [15]): 11.6 upbm affinity estimate (log intensity, higher = more binding, comparable within an allelic series) | binding signal (ALX3 [16]): 10.2 upbm affinity estimate (log intensity, higher = more binding, comparable within an allelic series) | binding signal (PROP1 [17]): 7.65 upbm affinity estimate (log intensity, higher = more binding, comparable within an allelic series) | binding signal (HESX1 [18]): 7.98 upbm affinity estimate (log intensity, higher = more binding, comparable within an allelic series) | binding signal (ALX1 [19]): 12.6 upbm affinity estimate (log intensity, higher = more binding, comparable within an allelic series) | binding signal (ALX3 [20]): 8.46 upbm affinity estimate (log intensity, higher = more binding, comparable within an allelic series)
